Data on 60 compounds can be found in PubChem BioAssay AID652217 (Sanford-Burnham Center for Chemical Genomics, 2013).

Structures are written as SMILES. In all, about 1,800 compounds went through this assay and about 240 (13%) were called active. The list is a sample of the results. Unmarked numbers belong to inactive results. Cut-off read from the data, not from the text of the source: active = inhibition above about 40%; inactive = the rest.

Usually inhibition stands for the drop in the measured response relative to a control, in per cent.

Sequence of NEDD8-conjugating enzyme Ubc12 (Homo sapiens) + NEDD8-activating enzyme E1 regulatory subunit (Homo sapiens) (P61081 whole entry, looked up): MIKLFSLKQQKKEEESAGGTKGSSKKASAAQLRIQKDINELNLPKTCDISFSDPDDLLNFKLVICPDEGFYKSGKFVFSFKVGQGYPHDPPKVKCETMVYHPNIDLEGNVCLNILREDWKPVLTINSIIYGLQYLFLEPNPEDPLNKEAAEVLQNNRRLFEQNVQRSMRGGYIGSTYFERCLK
Sequence of NEDD8-conjugating enzyme Ubc12 (Homo sapiens) + NEDD8-activating enzyme E1 regulatory subunit (Homo sapiens) (Q13564 whole entry, looked up): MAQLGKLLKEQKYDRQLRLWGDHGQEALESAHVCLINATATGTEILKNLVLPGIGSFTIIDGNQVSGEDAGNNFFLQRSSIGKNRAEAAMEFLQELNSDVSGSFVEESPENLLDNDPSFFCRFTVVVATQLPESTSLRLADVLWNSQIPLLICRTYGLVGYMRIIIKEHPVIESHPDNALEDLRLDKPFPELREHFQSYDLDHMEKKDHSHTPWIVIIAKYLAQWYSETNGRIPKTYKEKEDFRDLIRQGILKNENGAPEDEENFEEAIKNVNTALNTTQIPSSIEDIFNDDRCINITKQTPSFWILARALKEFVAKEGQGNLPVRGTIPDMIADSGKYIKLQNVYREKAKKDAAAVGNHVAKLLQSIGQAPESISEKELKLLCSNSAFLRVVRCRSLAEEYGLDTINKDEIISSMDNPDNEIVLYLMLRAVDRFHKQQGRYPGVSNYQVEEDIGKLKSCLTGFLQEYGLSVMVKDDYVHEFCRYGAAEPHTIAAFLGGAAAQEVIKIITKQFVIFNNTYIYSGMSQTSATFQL

This test concerns the target NEDD8-conjugating enzyme Ubc12 (Homo sapiens) + NEDD8-activating enzyme E1 regulatory subunit (Homo sapiens) (UniProt P61081+Q13564). Description: blockade of NEDD8 conjugation to cullin – biochemical, TR-FRET, single concentration, confirmation (AID 652217).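 Note: neddylation substrate is the cullin 1 ring ligase complex with SKP2.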 The settings on record: TR-FRET cullin neddylation biochemical assay; at 25 µM; active compounds read high. (In TR-FRET formats the signal depends on donor and acceptor labels being close together.)
With `CC(=O)Nc1nc(C)c(-c2csc(Nc3ccc(S(N)(=O)=O)cc3)n2)s1`, the inhibition was 79.2% (active).

For the compound `O=C1c2cccc3cccc(c23)N1CN1CCN(c2ccccn2)CC1`, the inhibition was 28.8%.

Consider `CS(=O)(=O)c1ccc2nc(NC(=O)c3ccc(Cl)nc3)sc2c1`, for which the inhibition is 66% (active).

In the case of `NNC(=O)c1oc2nc(-c3ccccc3)cc(-c3ccco3)c2c1N`, the inhibition is 14.3%.

With `CC(C(=O)NC1CCCCC1)N1C(=O)c2cccc3cccc1c23` (stereo not given), the inhibition was 39.8%.

Regarding `O=c1c2c(nc3cc(-c4cccc(Cl)c4)[nH]n13)CCCC2`, the inhibition is -10.4%.

As to `O=C(Cn1cc(/C=N/NC(=O)c2cccc(C(F)(F)F)c2)c2ccccc21)Nc1ccc(F)cc1`, the inhibition is 20.1%.

As to `CC(=O)Oc1c(C(=O)c2nnc(C)o2)c(=O)n(Cc2ccccc2)c2ccccc12`, the inhibition is 38.8%.

Turning to `COc1cc2cc(C(=O)N/N=C/c3cccc(OC)c3OC)[nH]c2cc1OC`, the inhibition was 41.9% (active).

As for `Cc1ccc2occ(/C=N/NC(=O)c3ccccc3C)c(=O)c2c1`, the inhibition is 24%.

For `Cc1nc2sc(C(=O)c3ccccc3)c(N)c2c2c1CCCC2`, the inhibition was 30.6%.

As for `CCOC(=O)c1cnc2nc(SCc3ccccc3Cl)[nH]n2c1=O`, the inhibition is 20%.

For `COc1cccc(Cn2cc(/C=N/NC(=O)c3cc(O)cc(O)c3)c3ccccc32)c1`, the inhibition is 41.7% (active).

`c1ccc(-c2[nH]ncc2-c2nc3ccccc3[nH]2)cc1`: the inhibition was 34.5%.

In the case of `CCOc1ccc2[nH]c(C(=O)N/N=C/c3cccc(OC)c3OC)cc2c1`, the inhibition was 44.6% (active).

For `O=C(O)c1ccc2c(=O)n3c(nc2c1)/C(=C/c1ccc(OC(F)F)cc1OC(F)F)CC3`, the inhibition is 43.2% (active).

Take `COC(=O)C1=CN(C)C=C(C(=O)OC)C1c1ccc(Cl)cc1Cl`: the inhibition is 20%.

With `COc1ccc2oc(C(=O)NCC(Cc3ccccc3)N(C)C)c(C)c2c1` (stereo not given), the inhibition is 39.6%.

As for `O=c1cc(CN2CCCCCCC2)c2c(ccc3ccccc32)o1`, the inhibition was 14.7%.

On to `C=CCn1c(COc2cccc3cccnc23)nnc1SCC(=O)OC`, for which the inhibition is 36.7%.

For `CC(=O)Nc1cc(-c2ccc(N3CCN(C)CC3)cc2)cn2c(-c3ccc(F)cc3)cnc12`, the inhibition was 45.5% (active).

As for `CCN(/N=C/c1ccc(N(C)C)cc1)c1nc2ccccc2[nH]1`, the inhibition is 42.9% (active).

Take `Cc1noc(C)c1C(=O)OCC(=O)/C=C1\N(C)c2ccccc2C1(C)C`: the inhibition is 22.3%.

In the case of `COc1ccc(N(CC(=O)N/N=C/c2cccc3c2OCCO3)S(=O)(=O)c2ccc(NC(C)=O)cc2)cc1`, the inhibition is 42.7% (active).

For `CCOc1cc(/C=N/Nc2cc(C)nc3ccc(C)cc23)ccc1O`, the inhibition was 40.1% (active).

In the case of `CN(C)c1ccc(/C=N/Nc2cc(N3CCOCC3)nc(N3CCOCC3)n2)cc1`, the inhibition was 14.8%.

As to `O=C(c1ccc(Cl)cc1)N1N=C(c2ccccn2)CC1(O)C(F)(F)F` (stereo not given), the inhibition is 1.98%.

Consider `COc1ccc(C2c3[nH]c4ccccc4c3CCN2CCCn2cccn2)cc1C` (stereo not given), for which the inhibition was 29.8%.

Take `C=CCNC(=O)c1ccc2c3n(nc2c1)-c1ccc(C)cc1CO3`: the inhibition is 47.4% (active).

In the case of `N#Cc1ccc(/C=C2\CCn3c2nc2cc(C(=O)O)ccc2c3=O)cc1`, the inhibition is 54.8% (active).

With `CN(C)c1ccnc2sc(C(=O)c3ccccc3)c(N)c12`, the inhibition is 33.9%.

As to `COc1cccc(C2c3[nH]c4ccccc4c3CCN2Cc2cccc(C)n2)c1` (stereo not given), the inhibition was 26.3%.

For the compound `O=C(COc1ccccc1Cl)N1N=C(c2cccs2)CC1c1ccco1` (stereo not given), the inhibition is 37.1%.

`COCCCNc1nc2ccccc2nc1NS(=O)(=O)c1ccc(F)cc1`: the inhibition was 29%.

Turning to `CCN(CC)c1ccc(/C=N/Nc2nc(C)cc(=O)[nH]2)cc1`, the inhibition was 28.2%.

For the compound `CCOc1ccc2nc(NCCNC(=O)C(C)(C)C)c(C)cc2c1`, the inhibition is 34.1%.

As for `COc1cc2ccccc2cc1C(=O)Nc1ccncc1`, the inhibition is 39.2%.

As to `CCOCCCNC(=O)C(NC(=O)c1ccccc1O)c1ccccc1` (stereo not given), the inhibition was 39.4%.

For `Cc1ccc(-n2ncc3c(Nc4cccc(C(=O)O)c4)ncnc32)cc1`, the inhibition is 35.6%.

With `COc1cccc(C2CC(c3cccs3)=NN2C(=O)CSC2=NCCS2)c1OC` (stereo not given), the inhibition is -80.4%.

With `COc1cccc(/C=C/C(=O)OCC(=O)N2CCCc3ccccc32)c1`, the inhibition is 38.8%.

`Nc1nnnn1CC(=O)N/N=C/c1ccc(-c2cccc(Cl)c2)o1`: the inhibition was 22.7%.

As to `CC(=O)c1ccc(Nc2nc(C(N)c3ccccc3)cs2)cc1` (stereo not given), the inhibition is 32.9%.

For `COc1ccc2[nH]c(C(=O)N/N=C/c3cc(OC)c(OC)c(OC)c3)cc2c1`, the inhibition was 49.6% (active).

Turning to `O=C(N/N=C/c1ccccc1O)C1CCCC1`, the inhibition was 38.7%.

Consider `Cc1ccc(C)c(NC(=O)NNC(=O)c2ccc3ccccc3c2O)c1`, for which the inhibition was 30.6%.

In the case of `CCOc1ccc2[nH]c(=O)c(CN(Cc3nnnn3Cc3ccccc3)CC3CCCO3)cc2c1` (stereo not given), the inhibition is 15.2%.

On to `CCOc1ccc2[nH]c(=O)c(CN(Cc3nnnn3CCc3ccccc3)CC3CCCO3)cc2c1` (stereo not given), for which the inhibition is 12.7%.

Consider `CCOc1cc(C(=O)Nc2c(C)ccc3nsnc23)cc(OCC)c1OCC`, for which the inhibition was 27.9%.

Take `O=C1NC(c2ccncc2)Nc2sc3c(c21)CCCC3` (stereo not given): the inhibition is 39.4%.

`COC(=O)C1=CN(Cc2ccc(OC)cc2)C=C(C(=O)OC)C1c1ccc(O)c(OC)c1`: the inhibition was 33%.

Turning to `COc1ccc(Br)cc1/C=N/Nc1ccc(Cl)c(C(=O)O)c1`, the inhibition is 37.5%.

As to `Cc1ccc2cc(C#N)c(NCCNC(=S)NCCCN3CCOCC3)nc2c1`, the inhibition was 33.7%.

Take `C[C@H](O)[C@@H]1C(=O)N2CCc3c([nH]c4ccccc34)[C@@H]2C[C@@H]1N(C)C(=O)Nc1ccc(F)cc1`: the inhibition was 14.4%.

On to `CCN(CC)c1ccc(/C=N/NC(=O)CNC(=O)c2cccs2)cc1`, for which the inhibition is 54.1% (active).

Take `O=C(NNC(=S)NC1CC2CCC1C2)c1ccc(Cl)cc1` (stereo not given): the inhibition was 7.17%.

With `CCN1CCCC1CNc1ncnc2c1[nH]c1ccc(F)cc12` (stereo not given), the inhibition was 31%.

As for `O=C(/C=C/c1cn(-c2ccccc2)nc1-c1ccc2c(c1)OCCO2)NCCCN1CCOCC1`, the inhibition is 33.2%.

As for `CC(=O)NNC(=O)c1csc(Cc2c(Cl)sc3ccc(Cl)cc23)n1`, the inhibition was -2.26%.

On to `Cc1noc(C)c1COc1ccc2ccc(=O)oc2c1`, for which the inhibition is 33.5%.
